In PubChem BioAssay (Tox21):
Inconclusive results are not listed. Activity calls are given as the source filed them. Unless noted, calls come from the whole dose curve; as a rule, active = well fitted curve in the direction sought with a large enough effect in the repeat runs; inconclusive = weak or mixed curves; inactive = no such curve, though single readings can be large; an effect the other way counts as inactive or inconclusive.

Columns and labels:
[1] = target: Thyrotropin receptor (Homo sapiens) (UniProt P16473); assay: qHTS assay to identify small molecule antagonists of the thyroid stimulating hormone receptor (TSHR) signaling pathway (AID 1259385; calls by dose curve; note: nearly all actives have a fitted effect of over 20% in size)
In short: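 Antagonist mode: compound-treated TSHR-expressing HEK293 cells were stimulated with 1.5 ng/mL TSH (final) in presence of Ro20-1724 for 30 min at RT. HTRF cAMP detection after 1 h; each compound tested at 15 concentrations, triplicate.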

[2] = qHTS assay to identify small molecule agonists of the estrogen receptor alpha (ER-alpha) signaling pathway in the presence of an antagonist - cell viability counter screen (AID 1259386);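 note: series mostly up to about 92 µM; cells exposed to compounds for 22 h at 37 °C before the viability read; nearly all actives have a fitted effect of over 30% in size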
In short: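 Viability counter screen using VM7Luc4E2 (full-length ER-alpha, four ERE-luciferase). The cells were treated with compounds alongside ICI-182,780 10.0nM for 22hr, and live-cell protease fluorescence was quantified with CellTiter-Fluor.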

[3] = target: Progesterone receptor (Homo sapiens) (UniProt P06401); assay: qHTS assay to identify small molecule agonists of the progesterone receptor (PR) signaling pathway (AID 1346784; calls by dose curve; note: nearly all actives have a fitted effect of over 30% in size)
In short: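 Beta-lactamase reporter read-out: after 16 hr compound treatment at 37C and a further 2 hr at room temperature with LiveBLAzer B/G FRET substrate, fluorescence was measured in PR-UAS-bla HEK 293T cells grown in 2% charcoal-stripped serum.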

[4] = target: Progesterone receptor (Homo sapiens) (UniProt P06401); assay: qHTS assay to identify small molecule antagonists of the progesterone receptor (PR) signaling pathway (AID 1346795; active = well fitted inhibition curve with a large enough effect in the signal ratio in the repeat runs, not every such curve was filed as active; the % refers to the signal ratio)
In short: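 Read-out is fluorescence from the LiveBLAzer B/G FRET substrate, cleaved by a UAS-controlled beta-lactamase in PR-UAS-bla HEK293T cells after 16 hr exposure to compound plus 1 nM promegestone (final), followed by 2 hr at room temperature.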

[5] = qHTS assay to identify small molecule antagonists of the progesterone receptor (PR) signaling pathway - cell viability counter screen (AID 1346798);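 note: HEK293T PR-UAS-bla cells stimulated with the agonist R5020; series mostly up to about 92 µM; nearly all actives have a fitted effect of over 50% in size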
In short: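 HEK293T PR-UAS-bla, 2% charcoal-stripped FBS; 4 hr pre-plate; cpd + R5020, 16 h 37C; LiveBLAzer read first; then CellTiter-Glo 30 min RT, luminescence.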

[6] = qHTS assay to identify small molecule agonists of the progesterone receptor (PR) signaling pathway - cell viability counter screen (AID 1346799; calls by dose curve; note: nearly all actives have a fitted effect of over 45% in size)
In short: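 Luminescence from CellTiter-Glo, added after the beta-lactamase FRET read in the same wells, gave cytotoxicity in PR-UAS-bla HEK293T cells treated with compounds for 16 hr at 37C.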

[7] = qHTS assay to identify small molecule antagonists of the TGF-beta/Smad signaling pathway - cell viability counter screen (AID 1346824); note: nearly all actives have a fitted effect of over 50% in size
In short: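 Cytotoxicity counter-screen run in the same wells as the beta-lactamase Smad reporter read: CellTiter-Glo luminescence after 30 min at room temperature. HEK 293T SBE-bla cells had 5 hr compound exposure at 37 C with TGF-beta1 (0.25 ng/mL stock).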

[8] = qHTS assay to identify small molecule agonists of the TGF-beta/Smad signaling pathway - cell viability counter screen (AID 1346829); note: top concentration of the series differs between compounds; nearly all actives have a fitted effect of over 45% in size
In short: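 Luminescence from CellTiter-Glo, read after a 30 min room-temperature incubation, gives cell viability of SBE-bla HEK 293T cells treated 5 hr with compounds at 37 C.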

[9] = qHTS assay to identify small molecule agonists of the TGF-beta/Smad signaling pathway (AID 1346859; active = well fitted activation curve with a large enough effect in the signal ratio in the repeat runs, not every such curve was filed as active; the % refers to the signal ratio; note: series mostly up to about 77 µM)
In short: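 SBE-bla HEK 293T, 4,000 cells/well, plated o/n; cpd in DMSO, 5 hr, 37 C/5% CO2; B/G FRET substrate 2 hr RT; ex 405, em 460/530 nm.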

[10] = target: Thyrotropin-releasing hormone receptor (Homo sapiens) (UniProt P34981); assay: qHTS assay to identify small molecule antagonists of the thyrotropin-releasing hormone receptor (TRHR) signaling pathway (AID 1346877; active = well fitted inhibition curve with a large enough effect in the repeat runs, not every such curve was filed as active; note: series mostly up to about 51 µM)
In short: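 Following an 18 h incubation at 37 °C and a 2 h calcium dye load, TRHR-HEK293 cells were exposed to compound (5 min, room temperature) and challenged with TRH, 1 nM final.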

Measured: Potency

Sequence of Progesterone receptor (Homo sapiens) (P06401 whole entry, looked up): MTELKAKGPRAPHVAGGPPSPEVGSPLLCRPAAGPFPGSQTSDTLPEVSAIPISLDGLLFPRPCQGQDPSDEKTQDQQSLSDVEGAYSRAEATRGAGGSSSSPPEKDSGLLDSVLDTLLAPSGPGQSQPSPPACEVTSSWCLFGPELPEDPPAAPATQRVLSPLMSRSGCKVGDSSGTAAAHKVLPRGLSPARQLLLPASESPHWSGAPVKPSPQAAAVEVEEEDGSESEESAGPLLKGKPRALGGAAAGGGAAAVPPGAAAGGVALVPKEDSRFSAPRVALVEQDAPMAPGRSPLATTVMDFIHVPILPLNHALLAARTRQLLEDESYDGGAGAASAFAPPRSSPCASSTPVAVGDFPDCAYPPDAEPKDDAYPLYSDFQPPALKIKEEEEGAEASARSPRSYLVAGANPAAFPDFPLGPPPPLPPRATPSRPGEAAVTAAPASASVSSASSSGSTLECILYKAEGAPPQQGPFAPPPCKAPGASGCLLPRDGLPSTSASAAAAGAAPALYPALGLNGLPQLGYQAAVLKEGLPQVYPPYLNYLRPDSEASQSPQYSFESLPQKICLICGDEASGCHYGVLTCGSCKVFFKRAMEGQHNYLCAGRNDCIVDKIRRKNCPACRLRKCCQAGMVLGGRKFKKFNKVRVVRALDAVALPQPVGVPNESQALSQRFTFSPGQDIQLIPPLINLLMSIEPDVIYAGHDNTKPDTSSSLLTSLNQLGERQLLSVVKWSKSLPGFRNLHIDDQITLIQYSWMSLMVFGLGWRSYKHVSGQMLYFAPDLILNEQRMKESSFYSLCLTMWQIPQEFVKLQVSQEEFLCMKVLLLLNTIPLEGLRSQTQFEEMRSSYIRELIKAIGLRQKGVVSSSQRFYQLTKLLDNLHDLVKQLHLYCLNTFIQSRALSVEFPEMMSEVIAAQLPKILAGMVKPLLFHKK
Sequence of Thyrotropin-releasing hormone receptor (Homo sapiens) (P34981 whole entry, looked up): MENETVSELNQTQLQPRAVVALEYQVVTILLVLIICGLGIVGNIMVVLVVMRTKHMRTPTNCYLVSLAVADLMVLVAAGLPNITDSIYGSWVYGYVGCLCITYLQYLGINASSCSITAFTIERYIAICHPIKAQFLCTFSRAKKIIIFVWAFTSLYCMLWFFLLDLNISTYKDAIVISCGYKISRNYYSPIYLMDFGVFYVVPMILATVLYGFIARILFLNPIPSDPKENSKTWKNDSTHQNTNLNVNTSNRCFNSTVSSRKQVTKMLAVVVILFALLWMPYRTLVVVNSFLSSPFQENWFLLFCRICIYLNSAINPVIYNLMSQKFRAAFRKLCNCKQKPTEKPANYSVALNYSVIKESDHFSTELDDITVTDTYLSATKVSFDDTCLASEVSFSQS
Sequence of Thyrotropin receptor (Homo sapiens) (P16473 whole entry, looked up): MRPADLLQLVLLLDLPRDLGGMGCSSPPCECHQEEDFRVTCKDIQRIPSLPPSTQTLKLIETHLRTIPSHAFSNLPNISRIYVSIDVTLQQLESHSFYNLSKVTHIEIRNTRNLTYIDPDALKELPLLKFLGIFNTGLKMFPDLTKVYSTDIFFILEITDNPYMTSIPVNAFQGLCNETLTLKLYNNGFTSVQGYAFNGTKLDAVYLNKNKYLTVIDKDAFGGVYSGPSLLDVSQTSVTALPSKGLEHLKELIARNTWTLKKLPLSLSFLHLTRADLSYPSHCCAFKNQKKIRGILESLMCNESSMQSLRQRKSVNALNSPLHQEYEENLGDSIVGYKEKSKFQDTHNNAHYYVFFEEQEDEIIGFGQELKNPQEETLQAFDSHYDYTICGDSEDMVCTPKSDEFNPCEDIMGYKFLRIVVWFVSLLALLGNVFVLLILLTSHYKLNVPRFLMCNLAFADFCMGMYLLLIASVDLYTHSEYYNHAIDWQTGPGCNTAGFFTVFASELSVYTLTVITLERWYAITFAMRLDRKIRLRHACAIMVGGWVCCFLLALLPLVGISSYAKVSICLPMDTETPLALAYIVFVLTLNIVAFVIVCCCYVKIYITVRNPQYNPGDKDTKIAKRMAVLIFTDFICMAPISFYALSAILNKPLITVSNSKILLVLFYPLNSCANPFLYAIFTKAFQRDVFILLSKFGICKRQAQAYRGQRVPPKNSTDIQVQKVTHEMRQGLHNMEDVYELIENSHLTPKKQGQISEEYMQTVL

Nc1ccc(Cl)c(N)c1
not listed: [9] | [10]
inactive: all other assays above

C=Cc1ccc(C)cc1
inactive: all assays above

C=CC(C)CCCC(C)(C)O (stereo unspecified)
not listed: [10]
inactive: all other assays above

CC(=O)CCC=C(C)C
inactive: all assays above

OCc1ccccc1
inactive: all assays above

CCCCCCC=O
inactive: all assays above

O=C(O)c1cc2ccccc2cc1O
not listed: [10]
inactive: all other assays above

CC(C)(Oc1ccc(CCNC(=O)c2ccc(Cl)cc2)cc1)C(=O)O
inactive: all assays above

CNC(=O)Oc1ccc2c(c1)[C@]1(C)CCN(C)[C@@H]1N2C
inactive: all assays above

CCCCCCCCCCN
inactive: all assays above

CCOC(=O)n1ccn(C)c1=S
not listed: [10]
inactive: all other assays above

O=S(=O)(O)c1ccccc1
inactive: all assays above

C=CC[N+](C)(C)CC=C
not listed: [7]
inactive: all other assays above

CC(=O)OCc1ccco1
not listed: [7] | [10]
inactive: all other assays above

COC(=O)c1cccnc1
not listed: [7] | [9] | [10]
inactive: all other assays above

COC(=O)CCCC(=O)OC
not listed: [9]
inactive: all other assays above

C=C(C)C(=O)OCC(C)C
not listed: [7]
inactive: all other assays above

CC1(C)CC(N)CC(C)(CN)C1 (stereo unspecified)
not listed: [9]
inactive: all other assays above

CCCCCCCCCCCCCCCCO
not listed: [9]
inactive: all other assays above

Brc1ccc(Br)c(Br)c1
not listed: [7] | [9] | [10]
inactive: all other assays above

CN/C(=C\[N+](=O)[O-])NCCSCc1csc(CN(C)C)n1
not listed: [7]
inactive: all other assays above

CC(C)CC(C)O (stereo unspecified)
not listed: [7] | [10]
inactive: all other assays above

CC(CCO)CC(C)(C)C (stereo unspecified)
not listed: [9]
inactive: all other assays above

C=C(C)[C@H]1CC=C(C)C(=O)C1
not listed: [7] | [10]
inactive: all other assays above

CCNc1ccccc1
not listed: [7] | [9] | [10]
inactive: all other assays above

CC(C)CCCCCCCOC(=O)CCCCC(=O)OCCCCCCCC(C)C
not listed: [7]
inactive: all other assays above

Nc1nc(N)nc(-c2ccccc2)n1
not listed: [9]
inactive: all other assays above
